Data: PubChem BioAssay
Calls of active or inactive are those of the source. Rule as the data show it, unless noted: active = inhibition above about 80%; inactive = the rest.

Tests used:
[1] = LFS_MB_P medulloblastoma growth inhibition, cell-based, chromothripsis tumors, cisplatin or BGB combos (AID 1671449); conditions: LFS_MB_P medulloblastoma cells;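 also: cells exposed for 96 hours; 0% = vehicle DMSO and 100% = killing by high DMSO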
[2] = HDN33 neuroblastoma growth inhibition, cell-based, chromothripsis tumors, cisplatin or BGB combos (AID 1671450); conditions: HDN33 neuroblastoma cells, stronger effect = higher value;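 also: cells exposed to compound for four days; 0% = vehicle DMSO and 100% = cell killing by high DMSO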
[3] = ICB984 medulloblastoma cell growth inhibition, synergistic combos for chromothripsis tumors, cisplatin or BGB combos (AID 1671451; call rule not given here;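 also: cells exposed for 96 hours before readout; 0% = vehicle DMSO and 100% = killing by high DMSO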); conditions: ICB984 medulloblastoma cells, drug combinations, stronger effect = higher value
[4] = LFS_MB_1R medulloblastoma cell growth inhibition, synergistic combos for chromothripsis tumors, cisplatin or BGB combos (AID 1671452); conditions: LFS_MB_1R medulloblastoma cells, stronger effect = higher value;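 also: cells exposed for 96 hours before readout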
[5] = HTB85 osteosarcoma cell growth inhibition, synergistic combos for chromothripsis tumors, BGB or cisplatin IC20 combos (AID 1671453); conditions: HTB85 osteosarcoma cells, drug combinations, stronger effect = higher value;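 also: cells exposed for 96 hours before readout; 0% = vehicle DMSO and 100% = high DMSO killing control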
[6] = CRL2098 osteosarcoma cell growth inhibition, synergistic combos for chromothripsis tumors, BGB or cisplatin IC20 combos (AID 1671454); conditions: CRL2098 osteosarcoma cells, drug combinations, stronger effect = higher value;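 also: cells exposed for 96 h before readout; 0% = vehicle DMSO and 100% = killing by high DMSO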
[7] = HD-MB03 medulloblastoma cell growth inhibition, synergistic combos for chromothripsis tumors, BGB or cisplatin IC20 combos (AID 1671455; in the data active = inhibition above about 83%;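 also: 0% = vehicle DMSO and 100% = high DMSO as cytotoxic control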); conditions: HD-MB03 medulloblastoma cells, stronger effect = higher value
[8] = UWB1.289 ovarian carcinoma cell growth inhibition, synergistic combos for chromothripsis tumors, BGB or cisplatin combos (AID 1671456); conditions: UWB1.289 ovarian carcinoma cells, stronger effect = higher value;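 also: cells exposed to compound for four days; 0% = vehicle DMSO and 100% = killing by high DMSO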
[9] = LFS_MB_2R medulloblastoma cell growth inhibition, synergistic combos for chromothripsis tumors, cisplatin combos (AID 1671457); conditions: LFS_MB_2R medulloblastoma cells, stronger effect = higher value;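 also: cells exposed to compound for four days before readout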
[10] = MDA-MB-436 breast carcinoma cell growth inhibition, synergistic combos for chromothripsis tumors, BGB or cisplatin combos (AID 1671458; call rule not given here;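 also: cells exposed for 96 hours; 0% = vehicle DMSO and 100% = killing by high DMSO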); conditions: MDA-MB-436 breast carcinoma growth inhibition, drug combinations, stronger effect = higher value
[11] = UWB1.289_BRCA1 ovarian cancer growth, cell-based, BGB or cisplatin combinations (AID 1671459); conditions: UWB1.289 BRCA1 ovarian carcinoma, drug combinations, stronger effect = higher value
[12] = human astrocyte viability loss, single and combined drugs, cytotoxicity control for chromothriptic childhood tumor combination screen, cell-based, BGB or cisplatin IC20 combos (AID 1671460); conditions: Human astrocytes, drug combinations, stronger effect = higher value;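 also: cells exposed to compounds for 96 hours before viability readout; 0% = vehicle and 100% = killing control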
[13] = growth inhibition of BT084 medulloblastoma cells, cell-based, ICGC_MB145, cisplatin and BGB IC40 combos (AID 1671461); conditions: drug combinations, stronger effect = higher value;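 also: cells exposed to drugs for 96 hours; 0% = vehicle DMSO and 100% = high DMSO full killing control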
[14] = growth inhibition of RCMB18 medulloblastoma cells, cell-based, cisplatin and BGB IC40 combos (AID 1671462); conditions: stronger effect = higher value;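 also: cells exposed to compound for four days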
[15] = growth inhibition of CRL1545 osteosarcoma cells, cell-based, cisplatin and BGB IC20 combos (AID 1671464); conditions: stronger effect = higher value;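 also: cells exposed to compound for 96 hours before readout; 0% = vehicle DMSO and 100% = high DMSO killing control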
[16] = at 0.5 µM, stronger effect = higher value
[17] = measured here: combination with BGB IC20, at 0.005 µM
[18] = measured here: combination with BGB IC40, at 0.005 µM
[19] = measured here: combination with BGB IC40, at 0.05 µM
[20] = measured here: combination with cisplatin, at 0.5 µM, stronger effect = higher value
[21] = measured here: combination with cisplatin, at 5 µM, stronger effect = higher value
[22] = measured here: with BGB IC20 combination, at 0.5 µM
[23] = measured here: with cisplatin IC20 combination, at 0.5 µM
[24] = measured here: 5 uM single agent, at 5 µM
[25] = measured here: combination with cisplatin, at 0.5 µM
[26] = measured here: combination with cisplatin, at 5 µM
[27] = measured here: with BGB IC20, at 0.5 µM
[28] = measured here: with BGB IC20, at 5 µM
[29] = measured here: with cisplatin IC20, at 0.5 µM
[30] = measured here: with cisplatin IC20, at 5 µM
[31] = measured here: combination with BGB at IC20, at 0.5 µM
[32] = measured here: combination with cisplatin at IC20, at 0.5 µM
[33] = measured here: combo with BGB at IC20, at 0.5 µM
[34] = measured here: combo with cisplatin at IC20, at 0.5 µM
[35] = measured here: inhibition with BGB combination, at 0.05 µM
[36] = measured here: inhibition with cisplatin combination, at 0.05 µM
[37] = measured here: BGB combination, at 0.5 µM
[38] = measured here: BGB combination, at 5 µM
[39] = measured here: cisplatin combination, at 0.5 µM
[40] = measured here: cisplatin combination, at 5 µM
[41] = BGB combination, concentration series, at 5 µM
[42] = cisplatin combination, concentration series, at 5 µM
[43] = measured here: combo with BGB IC20, at 0.5 µM
[44] = measured here: combo with cisplatin IC20, at 0.5 µM
[45] = cisplatin combination, at 0.5 µM
[46] = measured here: BGB IC40 combination 0.05 uM, at 0.05 µM
[47] = measured here: BGB IC40 combination, at 0.05 µM

## CCC1(O)C(=O)OCc2c1cc1n(c2=O)Cc2cc3cc(O)ccc3nc2-1 (stereo unspecified)
[1]; [16]
  inhibition: -23.8% (inactive)
[1]; [17]
  inhibition: -39%
[1]; [18]
  inhibition: -64.3%
[1]; [19]
  inhibition: -39.2%
[1]; [20]
  inhibition: -28.8%
[1]; [21]
  inhibition: 80.4%
[2]; BGB combo, at 5 µM
  inhibition: 96.2%
[2]; at 0.5 µM
  inhibition: 75% (inactive)
[2]; cisplatin combo, at 5 µM
  inhibition: 94.5%
[2]; [22]
  inhibition: 83.6%
[2]; [23]
  inhibition: 67.2%
[2]; single agent, at 5 µM
  inhibition: 96%
[3]; BGB IC20 combo, at 0.005 µM
  inhibition: -7.43%
[3]; BGB IC40 combo, at 0.005 µM
  inhibition: -6.67%
[3]; BGB IC40 combo, at 0.05 µM
  inhibition: 96.1%
[3]; at 0.5 µM
  inhibition: -15.7% (inactive)
[3]; cisplatin combo, at 0.05 µM
  inhibition: 96.4%
[3]; cisplatin combo, at 0.5 µM
  inhibition: -28.1%
[3]; cisplatin combo, at 5 µM
  inhibition: -59%
[3]; [24]
  inhibition: -24.3%
[4]; at 0.5 µM
  inhibition: 46% (inactive)
[4]; [19]
  inhibition: -11.8%
[4]; [25]
  inhibition: 91.8%
[4]; [26]
  inhibition: 84.6%
[5]; at 0.5 µM
  inhibition: 98% (active)
[5]; [27]
  inhibition: 97.4%
[5]; [28]
  inhibition: 98%
[5]; [29]
  inhibition: 97.8%
[5]; [30]
  inhibition: 99.5%
[5]; single agent, at 5 µM
  inhibition: 99.6%
[6]; at 0.5 µM
  inhibition: 43.5% (inactive)
[6]; [31]
  inhibition: 62.2%
[6]; [32]
  inhibition: 19%
[7]; at 0.5 µM
  inhibition: 98.3% (active)
[7]; [33]
  inhibition: 98%
[7]; [34]
  inhibition: 98.2%
[8]; at 0.5 µM
  inhibition: 83.6% (active)
[8]; [35]
  inhibition: 5.35%
[8]; [36]
  inhibition: 7.19%
[9]; at 0.5 µM
  inhibition: -2.53% (inactive)
[9]; [25]
  inhibition: 28.3%
[9]; [26]
  inhibition: 65.3%
[10]; at 0.5 µM
  inhibition: 65.8% (inactive)
[10]; [37]
  inhibition: 59%
[10]; [38]
  inhibition: 70.2%
[10]; [39]
  inhibition: 63.8%
[10]; [40]
  inhibition: 80.3%
[11]; [41]
  inhibition: 95.1%
[11]; at 0.5 µM
  inhibition: 89% (active)
[11]; [42]
  inhibition: 102%
[12]; at 0.5 µM
  inhibition: 73.4% (inactive)
[12]; [43]
  inhibition: 82.6%
[12]; [44]
  inhibition: 57.6%
[13]; at 0.5 µM
  inhibition: 1.31% (inactive)
[13]; [45]
  inhibition: 54.4%
[13]; cisplatin combination, at 5 µM
  inhibition: -68.1%
[13]; [46]
  inhibition: -44.1%
[13]; single agent, at 5 µM
  inhibition: -0.722%
[14]; at 0.5 µM
  inhibition: 24% (inactive)
[14]; cisplatin combo, at 5 µM
  inhibition: 79.3%
[14]; [47]
  inhibition: -9.73%
[14]; [25]
  inhibition: 24.7%
[14]; single agent, at 5 µM
  inhibition: 49.8%
[15]; at 0.5 µM
  inhibition: 74.6% (inactive)
[15]; [22]
  inhibition: 87.6%
[15]; [23]
  inhibition: 67.5%
[15]; single agent, at 0.05 µM
  inhibition: 14.1%
[15]; single agent, at 5 µM
  inhibition: 99.4%

## CCC(Sc1nnc2c3ccccc3n(CC)c2n1)C(=O)Nc1ccccc1OC (stereo unspecified)
[1]; [16]
  inhibition: -17.9% (inactive)
[1]; [17]
  inhibition: -26%
[1]; [18]
  inhibition: 87.7%
[1]; [19]
  inhibition: -14.4%
[1]; [20]
  inhibition: -20.5%
[1]; [21]
  inhibition: -38.2%
[2]; BGB combo, at 5 µM
  inhibition: -25%
[2]; at 0.5 µM
  inhibition: -10.1% (inactive)
[2]; cisplatin combo, at 5 µM
  inhibition: 7.7%
[2]; [22]
  inhibition: -15.6%
[2]; [23]
  inhibition: -11.8%
[2]; single agent, at 5 µM
  inhibition: 1.35%
[3]; BGB IC20 combo, at 0.005 µM
  inhibition: -20.7%
[3]; BGB IC40 combo, at 0.005 µM
  inhibition: -12.8%
[3]; BGB IC40 combo, at 0.05 µM
  inhibition: -32.4%
[3]; at 0.5 µM
  inhibition: -26.1% (inactive)
[3]; cisplatin combo, at 0.05 µM
  inhibition: -39.2%
[3]; cisplatin combo, at 0.5 µM
  inhibition: -34.7%
[3]; cisplatin combo, at 5 µM
  inhibition: -6.65%
[3]; [24]
  inhibition: -26%
[4]; at 0.5 µM
  inhibition: -22.8% (inactive)
[4]; [19]
  inhibition: -32%
[4]; [25]
  inhibition: -18.6%
[4]; [26]
  inhibition: -34.1%
[5]; at 0.5 µM
  inhibition: 0.76% (inactive)
[5]; [27]
  inhibition: 6.64%
[5]; [28]
  inhibition: -8.08%
[5]; [29]
  inhibition: -8.64%
[5]; [30]
  inhibition: -18%
[5]; single agent, at 5 µM
  inhibition: 3.91%
[6]; at 0.5 µM
  inhibition: -23.4% (inactive)
[6]; [31]
  inhibition: -38.3%
[6]; [32]
  inhibition: -32%
[7]; at 0.5 µM
  inhibition: -13.9% (inactive)
[7]; [33]
  inhibition: -20.2%
[7]; [34]
  inhibition: -12.1%
[8]; at 0.5 µM
  inhibition: 1.85% (inactive)
[8]; [35]
  inhibition: -11.2%
[8]; [36]
  inhibition: -1.41%
[9]; at 0.5 µM
  inhibition: -23.8% (inactive)
[9]; [25]
  inhibition: -34.2%
[9]; [26]
  inhibition: -45.7%
[10]; at 0.5 µM
  inhibition: -18.3% (inactive)
[10]; [37]
  inhibition: -16.3%
[10]; [38]
  inhibition: -14.5%
[10]; [39]
  inhibition: -37.5%
[10]; [40]
  inhibition: -22%
[11]; [41]
  inhibition: -8.24%
[11]; at 0.5 µM
  inhibition: 0.44% (inactive)
[11]; [42]
  inhibition: 11.1%
[12]; at 0.5 µM
  inhibition: 10.6% (inactive)
[12]; [43]
  inhibition: 14.7%
[12]; [44]
  inhibition: 10.3%
[13]; at 0.5 µM
  inhibition: -2.76% (inactive)
[13]; [45]
  inhibition: -8.44%
[13]; cisplatin combination, at 5 µM
  inhibition: -148%
[13]; [46]
  inhibition: -28.4%
[13]; single agent, at 5 µM
  inhibition: -15.3%
[14]; at 0.5 µM
  inhibition: -9.8% (inactive)
[14]; cisplatin combo, at 5 µM
  inhibition: -1.17%
[14]; [47]
  inhibition: -28%
[14]; [25]
  inhibition: -27.5%
[14]; single agent, at 5 µM
  inhibition: -2.94%
[15]; at 0.5 µM
  inhibition: -6.26% (inactive)
[15]; [22]
  inhibition: 3.68%
[15]; [23]
  inhibition: -13%
[15]; single agent, at 0.05 µM
  inhibition: -16.5%
[15]; single agent, at 5 µM
  inhibition: 1.47%
